The supplement of paper PMC10338343
± gives the standard deviation.

Experiments:
[1] = tested on: MILI (PIWIL2) piRISC loaded with piRNA #1 (26 nt); experiment: pre-steady-state target cleavage rate (min^-1); guide: piRNA #1 5'p-UGAGGUAGUAGGUUGUAUAGUAUCCA; higher = faster piRNA-guided slicing of the target; settings: auxiliary factor: 500 nM mouse GTSF1
How it was run: (§1)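 Active affinity-purified piRISC (1 nM) loaded with one synthetic guide was mixed with a transcribed, DNA-blocked target RNA library (0.1 nM), with or without 500 nM GTSF1 partner protein, in HEPES–potassium acetate buffer at 33 °C for 0–8 or 0–960 min. Uncleaved targets were sequenced, normalised to depth and to weakly complementary targets, and pooled across three trials, with k3 capped at 0.0001 min^-1. The pre-steady-state cleavage rate was determined with a burst-and-steady-state fit.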

[2] = tested on: EfPiwi piRISC loaded with piRNA #1 (26 nt); experiment: pre-steady-state target cleavage rate (min^-1); auxiliary factor: 500 nM Ephydatia muelleri Gtsf1; guide: piRNA #1 5'p-UGAGGUAGUAGGUUGUAUAGUAUCCA; MIWI and MILI are mouse PIWI proteins and EfPiwi is from a freshwater sponge; tags in brackets are library labels; higher = faster piRNA-guided slicing of the target
How it was run: as §1

| Sequence | pre-steady-state target cleavage rate [1] | pre-steady-state target cleavage rate [2] |
| --- | --- | --- |
| GGAGUGGAUAGUAUACAUCCUACUACCUCA | 0.189 ± 0.017 | 0.00444 ± 0.0024 |
| GGAGUGGAUACUAUACAACCAACUACCUCA | 0.00575 ± 0.0022 | 0.00568 ± 0.002 |
| GGAGACCUAUCAAUACAACCUACUACCUCA | 0.0355 ± 0.0083 | 0.00612 ± 0.0034 |
| GGAGAGGAUACUUUACAACCUACAACCUCA | 0.11 ± 0.016 | 0.00228 ± 0.0015 |
| GGAGAGGAUACCUAUACAACCUACUACCUCA | 0.123 ± 0.027 | 0.0826 ± 0.033 |
| GGAGUGGAUACUGUACAACCUACUACCUCA | 0.178 ± 0.0077 | 0.109 ± 0.039 |
| GGAGACGAUUCUAUACUACCUACUACCUCA | 0.213 ± 0.011 | 0.00459 ± 0.0029 |
| GGAGACCAUACUAUACAAUCUACUACCUCA | 0.146 ± 0.013 | 0.00847 ± 0.004 |
| GGAGAGCAUACUAUACAACCUAGUACCUCA | 0.0618 ± 0.013 | 0.00276 ± 0.0014 |
| GGAGUGGAUACUAUACAACGUACUUCCUCA | 0.0153 ± 0.0037 | 0.00364 ± 0.0017 |
| GGAGUGGAUACUAUACAUCCUACUACCUCA | 0.267 ± 0.014 | 0.124 ± 0.044 |
| GGAGUGGAUACAUUACAACCUACUACCUCA | 0.152 ± 0.012 | 0.00715 ± 0.0034 |
| GGAGACGAUACUAUACUUCCUACUACCUCA | 0.242 ± 0.016 | 0.0109 ± 0.0064 |
| GGAGACCAUUCUUUACAACCUACUACCUCA | 0.0902 ± 0.012 | 0.0111 ± 0.0056 |
| GGAGUGGAUACUUUACAACCUACUACCUCA | 0.174 ± 0.0092 | 0.00658 ± 0.0035 |
| GGAGUGGAUUCUAUACAACCUUCUACCUCA | 0.00777 ± 0.0028 | 0.00415 ± 0.0028 |
| GGAGAGGAUACAAUACAACCUACUACCUCA | 0.172 ± 0.012 | 0.0112 ± 0.005 |
| GGAGUCGGAUACUAUACAACCUACUACCUCA | 0.187 ± 0.015 | 0.0621 ± 0.024 |
| GGAGAGGAUUGUAUACAACCUACUACCUCA | 0.103 ± 0.0085 | 0.00676 ± 0.0048 |
| GGAGACGAUAUAUACAACCUACUACCUCA | 0.154 ± 0.011 | 0.00621 ± 0.0041 |

| Sequence | pre-steady-state target cleavage rate [1] | pre-steady-state target cleavage rate [2] |
| --- | --- | --- |
| GGAGUGGAUACUAUACAACCUACUAGCUCA | 0.0481 ± 0.0088 | 0.00429 ± 0.0016 |
| GGAGUGGAAACUAUACAACCUAGUACCUCA | 0.055 ± 0.021 | 0.00276 ± 0.0018 |
| GGAGAGGAUACAUACAACCUACUACCUCA | 0.137 ± 0.016 | 0.0103 ± 0.005 |
| GGAGACGUUACUAUACAACCUACUACGUCA | 0.0772 ± 0.016 | 0.00396 ± 0.0018 |
| GGAGAGGCUACUAUACAACCUACUACCUCA | 0.182 ± 0.017 | 0.0629 ± 0.022 |
| GGAGACGAUACUAUACAACCUACUAGCACA | 0.00848 ± 0.0055 | 0.00326 ± 0.0016 |
| GGAGAGGAUACUAUAACAACCUACUACCUCA | 0.161 ± 0.012 | 0.0661 ± 0.025 |
| GGAGAGGUAUACUAUACAACCUACUACCUCA | 0.111 ± 0.0086 | 0.0588 ± 0.023 |
| GGAGUGGAAUCUAUACAACCUACUACCUCA | 0.152 ± 0.0088 | 0.00913 ± 0.0055 |
| GGAGAGGAUACUAUACAACGUACAACCUCA | 0.0104 ± 0.0029 | 0.00357 ± 0.0017 |
| GGAGACGAUACUAUACAACGUACUACCUCA | 0.0266 ± 0.0047 | 0.00525 ± 0.0016 |
| GGAGACGAUACUAUACAACCUACUACCAUCA | 0.134 ± 0.013 | 0.00489 ± 0.002 |
| GGAGUGCAUACUAUACAACCUACUACCACA | 0.124 ± 0.013 | 0.00342 ± 0.0028 |
| GGAGACGAUACUAUACUACCAACUACCUCA | 0.00729 ± 0.0029 | 0.0038 ± 0.0023 |
| GGAGAGGAUACUAUACAACCUGACUACCUCA | 0.00367 ± 0.0024 | 0.00442 ± 0.0022 |
| GGAGAGGUUACUUUACAACCUACUACCUCA | 0.175 ± 0.01 | 0.00375 ± 0.0031 |
| GGAGACCUAUCUAUACAACCUACUACCUA | 0.0666 ± 0.0086 | 0.00487 ± 0.0042 |
| GGAGACGUUACUAUACAACCUUCUACCUCA | 0.00861 ± 0.0028 | 0.00871 ± 0.0043 |
| GGAGUGGAAACUUUACAACCUACUACCUCA | 0.179 ± 0.02 | 0.00583 ± 0.0037 |
| GGAGACCAUACUAUAGAACCUACUACCUCA | 0.116 ± 0.016 | 0.00367 ± 0.0017 |

| Sequence | pre-steady-state target cleavage rate [1] | pre-steady-state target cleavage rate [2] |
| --- | --- | --- |
| GGAGGGGAUACUAUACAACCUACUACCUCA | 0.203 ± 0.0091 | 0.209 ± 0.067 |
| GGAGUGGAUACUAUACAACCUGCUACCUCA | 0.0658 ± 0.0067 | 0.0792 ± 0.029 |
| GGAGAUGAUACUAUACAACCUACUACCUCA | 0.198 ± 0.013 | 0.193 ± 0.068 |
| GGAGAGGAUACUAUACAACCUACUACCAGA | 0.0384 ± 0.0076 | 0.00451 ± 0.0018 |
| GGAGACCAUACUAUAAAACCUACUACCUCA | 0.2 ± 0.016 | 0.00433 ± 0.0026 |
| GGAGACCAUUCAAUACAACCUACUACCUCA | 0.0561 ± 0.0083 | 0.0119 ± 0.0054 |
| GGAGAGGAUUGAAUACAACCUACUACCUCA | 0.0664 ± 0.0088 | 0.00721 ± 0.0044 |
| GGAGUGGAUACUAUACAACGUACUACGUCA | 0.0108 ± 0.0027 | 0.0036 ± 0.0015 |
| GGAGAGCAUACUAUUCAACCUACUACCUCA | 0.217 ± 0.017 | 0.00555 ± 0.0041 |
| GGAGACCAUACUAUACAACCUACUUGCUCA | 0.13 ± 0.032 | 0.00354 ± 0.002 |
| GGAGAGGAUACUAUACAACGCUACUACCUCA | 0.00299 ± 0.0026 | 0.00523 ± 0.0033 |
| GGAGACGAUACUAUACAAACCUACUACCUCA | 0.00373 ± 0.0026 | 0.00846 ± 0.0032 |
| GGAGACGAUACUAUAGAACCUACUAGCUCA | 0.0159 ± 0.0077 | 0.00419 ± 0.0018 |
| GGAGACGUAACUAUACAACCUACUACCUCA | 0.166 ± 0.018 | 0.0248 ± 0.0098 |
| GGAGACCAUACUAUACAGCCUACUACCUCA | 0.157 ± 0.02 | 0.16 ± 0.053 |
| GGAGUGGAUACUAUACAACCUACUACCUAA | 0.105 ± 0.014 | 0.151 ± 0.054 |
| GGAGACCUUUCUAUACAACCUACUACCUGA | 0.0728 ± 0.013 | 0.0049 ± 0.0044 |
| GGAGUGGAUACUAUACAUGCUACUACCUCA | 0.109 ± 0.0081 | 0.00896 ± 0.0037 |
| GGAGACGAUAGAUUACAACCUACUACCUCA | 0.0557 ± 0.011 | 0.00662 ± 0.0047 |
| GGAGUCGAUACUAUACAACCUACUACCUCA | 0.18 ± 0.013 | 0.106 ± 0.034 |
